In PubChem BioAssay AID743397 (Broad Institute, 2014) one finds inhibition data, which are given here for 45 compounds.

For orientation: inhibition means the relative decrease from the control value, in per cent.

About 330 (0.097%) of roughly 340,000 compounds were called active.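 How the source made its calls: active means mean replicate inhibition of at least 30% and at least 1% of replicates passing that level; inconclusive means only one of the two criteria is met; inactive means neither criterion is met.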 Many of the other results were omitted from the sample, so actives are more common in it than they were.

In this experiment the test system is Voltage-dependent L-type calcium channel subunit alpha-1D (CaV1.3) ICDI/IQ interaction. Kind of experiment: Primary screen for inhibitors of IQ motif and Ca2+-dependent inactivation inhibitor domain binding in CACNA1D, Förster resonance energy transfer in living cells, single-concentration test (AID 743397).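 Further: 0% = median of the neutral control wells.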 Conditions: HEK cells, CFP/YFP FRET ICDI-IQ, plate reader, 10 min; at 12.3 µM; hits give high values; percent FRET-ratio fall versus neutral wells.
As for `COCc1cc(N2CCN(C(=O)OC(C)(C)C)C[C@@H]2C)ccc1N1CCN(Cc2ccccc2)[C@H](C)C1`, the inhibition is -8.69% (inactive).
As for `CCN1CCN(CC(=O)Nc2sc3c(c2C#N)CCC3)CC1`, the inhibition was -6.79% (inactive).
Take `CCCCc1c(-c2ccc(Cl)cc2)ncn1CCc1ccccc1OC`: the inhibition is -10.1% (inactive).
With `Cc1cc(Br)cn2c(Cc3ccccc3C(F)(F)F)c(-c3ccc(C#N)cc3)nc12`, the inhibition is -10% (inactive).
With `Cc1cc(N2CCN(C(=O)OC(C)(C)C)C[C@H]2C)ccc1N1CCN(Cc2ccccc2)[C@H](C)C1`, the inhibition is -7.25% (inactive).
With `CC[C@H](NC(=O)[C@H](Cc1ccccc1)NC(=O)[C@H]1O[C@@H](n2cnc3c(=O)[nH]c(N)nc32)[C@H](O)[C@@H]1O)c1ccccc1`, the inhibition is -7.74% (inactive).
For `c1ccc2cc3c(NCCN4CCOCC4)ccnc3cc2c1` the value was 147% (active); for `COc1cccc(NC(=O)N(C)C[C@@H]2OCc3cn(nn3)CCCC(=O)N([C@@H](C)CO)C[C@H]2C)c1`, -4.88% (inactive); for `COC(=O)[C@]1(Cc2ccccc2)NC=C(C(=O)c2ccccc2)[C@@H]1c1cccc(OC)c1`, -4.9% (inactive).
As to `CC(=O)Nc1cccc(-c2cc(NC=O)c3ncc(-c4ccc(F)c(Cl)c4)n3c2)c1`, the inhibition is -10.8% (inactive).
For `Cc1nc2c(OCc3ccc(Cl)cc3)cccn2c1N(C)Cc1cccs1`, the inhibition is -6.54% (inactive).
In the case of `COC(=O)[C@H](CC(C)C)NS(=O)(=O)c1c(F)cccc1F`, the inhibition is -4.96% (inactive).
Next, `Nc1nc2c(ncn2[C@@H]2O[C@H](C(=O)N[C@@H](Cc3ccccc3)C(=O)NCc3ccccc3)[C@@H](O)[C@H]2O)c(=O)[nH]1`: -5.12% (inactive); `COc1ccc(C2C(C#N)=C(N)N(c3ncn[nH]3)C3=C2C(=O)CCC3)cc1` (stereo not given): -4.27% (inactive).
For `CC(C)[C@@H](C)/C=C/[C@@H](C)[C@H]1CC[C@@H]2[C@]1(C)CCC1[C@]23C=C[C@]2(C[C@@H](O)CC[C@]12C)N(c1ccc([N+](=O)[O-])cn1)O3` (stereo not given in full), the inhibition is -8.61% (inactive).
With `O=C(C(=O)N1CCC(CNS(=O)(=O)Cc2ccccc2)CC1)c1cc2ccccc2o1`, the inhibition was -8.57% (inactive).
For `CN(C)C(=O)N1CCN(C(=O)[C@@H](Cc2ccccc2)NC(=O)[C@H]2O[C@@H](n3ccc(N)nc3=O)[C@H](O)[C@@H]2O)CC1` the value was -3.39% (inactive); for `C=CC1=CCN(S(=O)(=O)C(C)(C)C)[C@@H]1CCO`, -4.63% (inactive).
Regarding `COc1cccc(CNC(=O)[C@H]2CCCN2C(=O)[C@H]2CCCN2C(=O)c2ccc(F)cc2)c1`, the inhibition is -5.95% (inactive).
Regarding `CCCCN(CCCC)CC(O)Cn1c2ccccc2c(=O)c2ccccc21` (stereo not given), the inhibition was 107% (active).
Turning to `COc1cncc(-c2cnc3sc(NCCc4ccccn4)nn23)c1`, the inhibition was -4.67% (inactive).
As to `O=C(Nc1cccc([N+](=O)[O-])c1)Nn1cnnc1`, the inhibition is -5.3% (inactive).
For `COc1ccc(C2CC(c3cccs3)=NN2C(=O)CSc2nnc(N)s2)cc1OC` (stereo not given) the value was -6.31% (inactive); for `O=C(O)Cn1cnc2c(NCc3ccccc3)ncnc21`, -6.21% (inactive); for `Clc1cccc2c1C1CC2CCN1Cc1ccccc1` (stereo not given), -3.78% (inactive).
`CC(=O)Nc1ccc(OC(=O)COc2ccc(Br)cc2)cc1`: the inhibition is -4.58% (inactive).
For `O=S(=O)(c1cccs1)N1CCCc2nc(-c3ccc(Br)cc3)ccc21`, the inhibition is -8.65% (inactive).
Take `Nc1[nH]c(C(=O)c2ccc(Br)cc2)c(-c2ccc3c(c2)OCO3)c1C(=O)NCCc1c[nH]c2ccccc12`: the inhibition is -16.2% (inactive).
With `COC(=O)[C@]12C[C@H](CC(=O)NCCCCc3ccccc3)C(=O)N(Cc3ccc4c(c3)OCO4)C1=C[C@H](C(C)(C)C)O[C@@H]2C`, the inhibition is -10.1% (inactive).
For `Cc1cc(OC(=O)c2ccccc2Cl)ccc1N1C(=O)CCC1=O` the value was 66.2% (active).
Turning to `CC(C)CNc1cccc2c1S(=O)(=O)N[C@H](C)CO2`, the inhibition was -7.79% (inactive).
For the compound `Cc1cc(NCCc2c[nH]c3ccccc23)ccc1Oc1cccnc1`, the inhibition was -8.52% (inactive).
As for `CC(=O)c1ccc(S(=O)(=O)NCC2CCN(C(=O)C(=O)c3cccs3)CC2)cc1`, the inhibition was -7.65% (inactive).
Turning to `C[C@@H]1CN([C@H](C)CO)C(=O)CCCn2cc(nn2)CO[C@H]1CN(C)C(=O)Nc1ccc(N2CCCCC2)cc1`, the inhibition was -8.15% (inactive).
`COc1cccc(-c2cc(CNC(=O)[C@@H](Cc3ccccc3)NC(=O)[C@H]3O[C@@H](n4cnc(C(N)=O)n4)[C@H](O)[C@@H]3O)no2)c1`: the inhibition is -2.93% (inactive).
Regarding `COc1ccccc1C(=O)N1O[C@]23C=C[C@]14C[C@@H](O)CC[C@]4(C)C2CC[C@]1(C)[C@@H]([C@H](C)/C=C/[C@H](C)C(C)C)CC[C@H]13` (stereo not given in full), the inhibition is -9.42% (inactive).
For `CN(C)CCOCCOc1ccc(Cl)c2ccccc12` the value was 62.4% (active).
As to `CCCCCc1c(-c2ccc(OC)c(OC)c2)ncn1CCc1ccccc1OC`, the inhibition was -11% (inactive).
For the compound `COC(=O)[C@]12C[C@H](CC(=O)NCc3ccc(OC)c(OC)c3)C(=O)N(Cc3ccccc3)C1=C[C@H](C(C)C)O[C@@H]2C1CC1`, the inhibition was -11.2% (inactive).
As to `COC(=O)C1=C(C)N(Cc2ccccc2C(F)(F)F)C(=NCc2ccc(OC)cc2)NC1c1cccc(C(F)(F)F)c1` (stereo not given), the inhibition is -9.27% (inactive).
`COc1ccc(C2CC(c3cccs3)=NN2C(=O)CSc2nncs2)cc1OC` (stereo not given): the inhibition was -3.4% (inactive).
For `COc1ccc(CCn2c(=N)c(C(=O)NCC3CCCO3)cc3c(=O)n4cccc(C)c4nc32)cc1OC` (stereo not given), the inhibition was -7.32% (inactive).
On to `CCOC(=O)CNC(=O)N(C)[C@H]1C[C@H]2c3[nH]c4c(-c5ccc6c(c5)OCO6)cccc4c3CCN2C(=O)[C@H]1[C@H](C)O`, for which the inhibition is -2.88% (inactive).
As to `CCCCCCCCN1C(=O)[C@@H](CC(=O)NCc2ccccc2)C[C@@]2(C(=O)OC)C1=C[C@H](C(C)(C)C)O[C@@H]2C`, the inhibition was -8.36% (inactive).
With `CCOC(=O)c1ccc(-c2ccc3ncnc(N(C)Cc4sccc4C)c3c2)o1`, the inhibition is -9.32% (inactive).
